Screening results as filed in PubChem.
EPAC2 antag = EPAC2 (human) antagonism | Q8WZA2 | EPAC2 GEF exchange of Rap1B-BODIPY-GDP, fluorescence | Potency, µM (titrated, usually from 114 µM), hits mostly inhibitors | actives 0.18% (n = 360,000); note: nearly all actives have a fitted effect of over 45% in size
EPAC1 ag = activates human EPAC1 exchange factor. EPAC1 agonist qHTS, biochemical assay; response scale: 100% = response to 6.5 mM cAMP. Potency, µM (series often up to 154 µM), actives largely listed as activators. actives 0.073% (n = 360,000); note: nearly all actives have a fitted effect of over 60% in size
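Fluorescent GDP-exchange assay: 100 nM EPAC1 with 250 nM Rap1B preloaded with BODIPY-GDP and 50 uM GDP; compounds tested as concentration series, 5 min at room temperature, then read every 5 min for 30 min (ex 480/em 540 nm); normalized to 6.5 mM cAMP.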
USP1-UAF1 inh = blocks the human USP1/UAF1 deubiquitinase complex; recombinant USP1/UAF1, Ub-Rhodamine cleavage fluorescence; AID 743255; actives 0.23% (n = 390,000); O94782; Potency, µM (series often up to 57.1 µM), hits mostly inhibitors; note: nearly all actives have a fitted effect of over 60% in size
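1 nM enzyme complex + cpd, 15 min RT; start with Ub-Rho 150nM final; kinetic fluorescence ex 480/em 540, 6 reads q60 s. Buffer 50mM HEPES pH 7.8, 0.5mM EDTA, 0.1 mg/ml BSA, 1mM TCEP, 0.01% Tween-20.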
EPAC1 antag = blocks human EPAC1 exchange factor; EPAC1 GEF assay, Rap1b-BODIPY-GDP exchange fluorescence; Potency, µM (series often up to 115 µM), most hits filed as inhibitors; actives 0.14% (n = 360,000); O95398; note: nearly all actives have a fitted effect of over 50% in size
VDR inhibitor = blocks the human vitamin D receptor; actives 0.93% (n = 400,000); VDR-SRC2-3 peptide fluorescence polarization, 2 h; Potency, µM, most hits filed as inhibitors; P11473; AID 504847
Target sequence (P11473 whole entry, looked up): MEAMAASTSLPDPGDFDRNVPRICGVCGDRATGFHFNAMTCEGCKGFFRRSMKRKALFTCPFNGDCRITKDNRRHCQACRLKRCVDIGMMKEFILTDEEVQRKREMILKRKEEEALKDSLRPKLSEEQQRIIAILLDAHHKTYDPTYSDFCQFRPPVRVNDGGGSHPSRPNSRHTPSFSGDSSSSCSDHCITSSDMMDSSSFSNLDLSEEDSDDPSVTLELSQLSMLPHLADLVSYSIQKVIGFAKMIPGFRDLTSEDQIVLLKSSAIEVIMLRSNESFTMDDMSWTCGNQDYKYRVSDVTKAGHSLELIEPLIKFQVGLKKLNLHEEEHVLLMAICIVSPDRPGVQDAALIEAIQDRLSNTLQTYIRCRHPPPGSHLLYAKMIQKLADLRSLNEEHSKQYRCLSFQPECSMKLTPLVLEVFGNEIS
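FP read-out; VDR + SRC2-3 coactivator peptide; 23 nl compound by pintool; 2 h RT incubation; reagents held at 4 deg C, protected from light.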
EPAC2 agonist = activates human EPAC2 exchange factor | Potency, µM (top dose mostly 154 µM), most hits filed as activators | EPAC2 activation, biochemical qHTS; response scale: 100% = 6.5 mM cAMP response | AID 720711 | actives 0.079% (n = 360,000); note: nearly all actives have a fitted effect of over 50% in size
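Compounds were added across a concentration range to EPAC2 (100 nM), RAP1B-BODIPY-GDP (250 nM) and GDP (50 uM). After 5 min at room temperature, fluorescence was recorded at 5-min intervals for 30 min.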
Numbers stand for hits; 0 = inactive; ? = inconclusive; - = no result shown; ! = not confirmed by another sample. A selection: hits, their analogues and other compounds. The true share with any hit is near 1.2%. Calls come from the whole dose curve; as a rule, active = well fitted curve in the direction sought with a large enough effect; inconclusive = small, poorly fitted or top-dose-only effect, or another doubt; inactive = no such curve, though single readings can be large; an effect the other way counts as inactive or inconclusive.

SMILES	EPAC2 antag	EPAC1 ag	USP1-UAF1 inh	EPAC1 antag	VDR inhibitor	EPAC2 agonist
CCC1Nc2ncnc(N3CCOCC3)c2N(Cc2ccc(OC)cc2)C1=O (stereo unspecified)	0	0	0	0	79.4µM	0
Oc1ccc2ccccc2c1-c1sc(Nc2ccccc2)n[n+]1-c1ccc(F)cc1	50.1µM	0	0	?	0	0
CC(C)=CC[C@@H](O)C1=CC(=O)c2c(O)ccc(O)c2C1=O	-	-	-	-	1.78µM	-
Cn1c(Cc2cccs2)nnc1SCc1nc2ccccc2[nH]1	0	0	0	0	0	10µM
CC1=NN(c2ccc(Br)cc2)C(=O)/C1=C/c1ccc(-c2ccccc2C(=O)O)o1	0	0	0	0	?	0
CN[C@@H]1[C@H](O[C@@H]2O[C@H](C)[C@@](O)(CO)[C@H]2O[C@H]2[C@H](O)[C@H](O)[C@H](N=C(N)N)[C@@H](O)[C@@H]2N=C(N)N)O[C@@H](CO)[C@H](O)[C@H]1O	-	-	-	-	50.1µM	-
Cc1cc(Oc2nc3ccccn3c(=O)c2/C=C(\C#N)C(=O)NC2CCS(=O)(=O)C2)ccc1Cl (stereo unspecified)	0	0	0	0	31.6µM	0
Cc1c(Cl)cccc1Nc1ccccc1C(=O)O	0	0	0	0	45µM!	0
O=C1NC(c2ccccn2)Nc2sc3c(c21)CCC3 (stereo unspecified)	0	0	0	0	0	0
CCN1CCN(C(c2cccc(OC)c2)c2c(O)cc(C)n(Cc3ccco3)c2=O)CC1 (stereo unspecified)	-	-	0	-	0	-
COc1cc(N)c(C(=O)c2nccc3cc(OC)c(OC)cc23)cc1OC	0	0	0	0	0	0
CCCCN(Cc1cc2cc(C)ccc2[nH]c1=O)C(=O)c1cccc(Cl)c1	-	-	0	-	0	-
CN1CCN(CC(=O)c2cc(C(C)(C)C)c(O)c(C(C)(C)C)c2)CC1	0	0	0	0	70.8µM	0
Nc1ccc(O)cc1	-	-	-	-	79.4µM	-
CC(=O)N1CC(O)CC1C(=O)O (stereo unspecified)	-	-	-	-	0	-
N#Cc1c(C#N)c(O)c2ccccc2c1O	0	0	?	0	28.2µM	0
O=c1c2cc(C(F)(F)F)ccc2sn1-c1ccccc1	0	0	?	0	-	0
O=C(OCC1CCCO1)c1ccc2c(c1)N(Cc1ccccc1F)C(=O)c1ccccc1S2(=O)=O (stereo unspecified)	-	-	?	-	0	-
O=C(O)c1cccc(-n2sc3ccccc3c2=O)c1	0	0	0	0	7.1µM	0
CC(=O)Nc1ccc(S(=O)(=O)NN=Cc2ccc(Cl)c(Cl)c2)cc1	0	0	0	0	0	0
CC(C)(C)c1nc2cc(Cl)c([N+](=O)[O-])cc2o1	0	0	0	0	79.4µM	0
Cc1noc(C)c1-c1ccc2ncnc(NCc3cccnc3)c2c1	-	-	-	-	0	-
CCOC(=O)c1[nH]c(C)c(C(=O)NC(C)(C)C)c1C	0	0	0	0	0	6.31µM
Cc1ccc(S(=O)(=O)NCC(Nc2cccc(Cl)c2)c2ccccc2)cc1 (stereo unspecified)	-	-	?	-	0	-
C=CC(C1=CC(=O)C=CC1=O)c1ccccc1 (stereo unspecified)	-	-	-	-	35µM	-
SMILES	EPAC2 antag	EPAC1 ag	USP1-UAF1 inh	EPAC1 antag	VDR inhibitor	EPAC2 agonist
C=C1c2cccc(O)c2C(O)=C2C(=O)[C@]3(O)C(O)=C(C(N)=O)C(=O)[C@@H](N(C)C)[C@@H]3[C@@H](O)[C@H]12	0	0	?	?	0	0
Cc1ccc(S(=O)(=O)NCCc2sc3nc(-c4ccccc4)nn3c2C)cc1C	-	-	0	-	0	-
Oc1ccc(CN2CCCc3ccccc32)c2cccnc12	0	0	0	0	79µM	0
O=C1C=CC(=Nc2ccc3c(c2)Cc2cc(F)ccc2-3)O1	0	0	0	?	56µM	0
CSCC[C@H](NC(=O)CNC(=O)CNC(=O)[C@H](CO)NC(=O)[C@H](CCCNC(=N)N)NC(=O)[C@H](CO)NC(=O)[C@H](CC(C)C)NC(=O)[C@H](CC(C)C)NC(=O)CNC(=O)[C@H](C)NC(=O)[C@H](CC(C)C)NC(=O)[C@H](CCCNC(=N)N)NC(=O)[C@H](Cc1cnc[nH]1)NC(=O)[C@@H](NC(=O)[C@@H](N)C(C)C)[C@@H](C)O)C(=O)N[C@H](C(=O)N[C@@H](CCCCN)C(=O)N[C@@H](CO)C(=O)N[C@@H](CC(N)=O)C(=O)N[C@@H](Cc1ccccc1)C(=O)N[C@H](C(=O)N1CCC[C@H]1C(=O)N[C@H](C(=O)N[C@@H](CC(N)=O)C(=O)N[C@H](C(=O)NCC(=O)N[C@@H](CO)C(=O)N[C@@H](CCCCN)C(=O)N[C@@H](C)C(=O)N[C@@H](Cc1ccccc1)C(N)=O)C(C)C)[C@@H](C)O)C(C)C)C(C)C	-	-	-	-	0	-
COc1ccc(C2NC(=O)C(C#N)=C(S)N2c2ccccc2)cc1OC (stereo unspecified)	0	0	0	0	45µM	0
CCn1nc(C)cc1C(=O)Sc1ccc(Cl)cc1Cl	0	0	0	0	79µM	0
CCc1ccc(OCC(=O)N(Cc2ccc(C(C)C)cc2)C2CCS(=O)(=O)C2)cc1 (stereo unspecified)	-	-	0	-	0	-
COc1ccc2c(c1-c1c3c(cc(Br)c1OC)CCCC3)CCCC2	-	-	-	-	0	-
C=CCOC(=O)C(=O)/C=C/c1ccc2c(c1)Cc1ccccc1-2	0	0	0	0	22.4µM	0
COc1cc(C)cc(C(=O)O)c1C1=C(O)c2cccc(O)c2C(=O)C1=O	0	0	0	0	0	0
CCOC(=O)C1=C(CS(=O)(=O)c2ccc(C)cc2)NC(=O)NC1c1ccc(C(C)C)cc1 (stereo unspecified)	-	-	0	-	0	-
O=C1OC(c2ccccc2)/C(=C(/O)c2ccc(Cl)cc2)C1=O (stereo unspecified)	0	0	0	0	44.7µM	0
CCn1nc(C)c2c(-c3ccccc3)cc(=O)n(C(C)C(=O)Nc3ccc(OC)c(OC)c3)c21 (stereo unspecified)	-	-	0	-	0	-
CCOc1c(OC(C)=O)ccc(/C=C/c2ccc3cccc(OC(C)=O)c3n2)c1[N+](=O)[O-]	0	0	0	0	0	0
O=S(=O)(Nc1ccc(C(F)(F)F)cc1)c1ccc2c(c1)OCCO2	-	-	0	-	0	-
CNC[C@H](O)c1cccc(O)c1	0	0	0	0	0	0
CNC[C@H](O)c1ccc(O)c(O)c1	0	0	0	0	32µM!	0
O=C(NCC(c1ccco1)N1CCCCC1)c1cccc(NS(=O)(=O)c2ccc(Br)cc2)c1 (stereo unspecified)	0	126µM	0	?	0	0
c1ccc2c(c1)SCc1c-2[nH]c2ccccc12	-	-	-	-	10µM	-
CN1CCc2c(sc3c2C(=O)NC(c2ccc(OC(=O)c4ccccc4)cc2)N3)C1 (stereo unspecified)	-	-	0	-	44.7µM	-
CCOC(=O)c1c(N)sn(-c2ccccc2C)c1=S	0	0	0	0	35µM	0
COC(=O)c1cc(=O)nc2sc(-c3ccc(F)cc3)nn12	0	0	0	0	45µM	0
O=C(O)c1[nH]c2ccccc2c1C(c1ccccc1)c1c(C(=O)O)[nH]c2ccccc12	0	0	0	0	?	0
CCOC(=O)C1=C(N)c2ccccc2CC1C1CCCC1 (stereo unspecified)	16µM	0	0	0	0	0
